Here are results for 13 molecules from PubChem BioAssay (NCATS).

Several values for one entry are separate records, joined by “and”; a condition that tells them apart may be missing. Identical values can stand only once. Inconclusive results are not listed. Activity calls are given as the source filed them. Unless noted, calls come from the whole dose curve.

Assay [1] addresses Peroxisome proliferator-activated receptor delta (Homo sapiens) (UniProt Q03181). As to the kind of experiment: qHTS assay for small molecule agonists of peroxisome proliferator-activated receptor delta signaling (AID 588534).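 Note: 0% = DMSO basal wells and 100% = positive control agonist at 10 µM.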 Summed up:
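Cell-based beta-lactamase reporter assay run in agonist mode: cells seeded and incubated 5 hrs at 37 C, compounds added and incubated 18 hrs at 37 C. CCF4 dye fluorescence read after 2 hrs at RT; EC50 and efficacy from Hill fits.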
In general terms: In qHTS, concentration-response curves come from the screen itself.

The nature of assay [2]: qHTS for Inhibitors of the Functional Ribonucleoprotein Complex (vRNP) of Lassa (LASV) Arenavirus: LASV Primary Screen - GLuc reporter signal (AID 1347082; calls by dose curve; tested in HEK293 reporter line; note: % is set by controls: 0 for no effect and ±100 for the full control effect; nearly all actives have a fitted effect of over 60% in size).
Assay [3] can be described thus: qHTS for Inhibitors of the Functional Ribonucleoprotein Complex (vRNP) of Lassa (LASV) Arenavirus: Viability assay - alamar blue signal for LASV Primary Screen (AID 1347083; calls by dose curve; tested in HEK293 reporter line; note: % is set by controls: 0 for no effect and ±100 for the full control effect; nearly all actives have a fitted effect of over 80% in size).
A short description of assay [4]: qHTS for Inhibitors of the Functional Ribonucleoprotein Complex (vRNP) of Lymphocytic Choriomeningitis Arenaviruses (LCMV): Viability assay - alamar blue signal for LCMV Primary Screen (AID 1347085; calls by dose curve; tested in HEK293 reporter line; note: nearly all actives have a fitted effect of over 80% in size; note: potency is the fitted concentration of half-maximal effect).
The target of assay [5] is Nucleoprotein (Lymphocytic choriomeningitis virus (strain Armstrong)) (UniProt P09992). As to the kind of experiment: qHTS for Inhibitors of the Functional Ribonucleoprotein Complex (vRNP) of Lymphocytic Choriomeningitis Arenaviruses (LCMV): LCMV Primary Screen - GLuc reporter signal (AID 1347086). Note: % is set by controls: 0 for no effect and ±100 for the full control effect; nearly all actives have a fitted effect of over 70% in size.
Nucleoprotein (Lymphocytic choriomeningitis virus (strain Armstrong)), sequence (P09992 whole entry, looked up): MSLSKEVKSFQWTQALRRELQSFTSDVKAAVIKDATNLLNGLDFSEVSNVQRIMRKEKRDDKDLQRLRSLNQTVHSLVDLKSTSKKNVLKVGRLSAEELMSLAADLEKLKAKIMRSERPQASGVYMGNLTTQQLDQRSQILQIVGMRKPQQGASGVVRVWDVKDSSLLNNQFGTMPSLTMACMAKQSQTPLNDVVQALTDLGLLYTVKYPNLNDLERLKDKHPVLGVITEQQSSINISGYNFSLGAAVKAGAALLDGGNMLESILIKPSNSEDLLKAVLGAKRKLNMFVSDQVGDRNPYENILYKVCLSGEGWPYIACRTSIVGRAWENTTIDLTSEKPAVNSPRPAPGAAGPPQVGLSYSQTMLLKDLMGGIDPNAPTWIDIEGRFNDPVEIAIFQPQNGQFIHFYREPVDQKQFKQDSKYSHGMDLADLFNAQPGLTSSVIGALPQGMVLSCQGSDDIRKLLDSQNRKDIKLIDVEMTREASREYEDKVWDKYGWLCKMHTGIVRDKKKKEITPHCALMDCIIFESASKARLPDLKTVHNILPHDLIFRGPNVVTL
Assay [6] in a line: qHTS profiling for inhibitors of Plasmodium falciparum (3D7) proliferation (AID 743322).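 Note: infected erythrocytes exposed to compound for 72 h before lysis; 100% = DMSO vehicle wells and 0% = 0.29 µM artemisinin.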 Particulars: P. falciparum 3D7 proliferation; at 28.7 µM (top of the series). An outline of the steps:
(§1)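 Erythrocytes infected with P. falciparum (0.3% parasitemia, 2.5% hematocrit) incubated with compounds 72 h at 37 C, 5% CO2. Lysis with saponin/Triton buffer containing SYBR Green I, overnight at room temperature in the dark; DNA fluorescence (485/535 nm) normalised to 0.29 uM artemisinin and DMSO.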

Assay [7] can be described thus: qHTS profiling for inhibitors of Plasmodium falciparum (DD2) proliferation (AID 743323; call rule not given here). Particulars: lower = more inhibition; at 28.7 µM (top of the series). An outline of the steps: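 1536-well qHTS; infected RBCs 0.3% parasitemia/2.5% Hct final; cpd 72 h 37 C 5% CO2; lysis buffer + SYBR Green I, o/n RT dark; FI 485/535; norm. to 0.29 uM artemisinin and DMSO, plate-stack corrected.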

A short description of assay [8]: qHTS profiling for inhibitors of Plasmodium falciparum (HB3) proliferation (AID 743324; active = well fitted curve in the direction sought with a large enough effect; inactive = no such curve, though single readings can be large or run the other way;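 note: 100% = DMSO vehicle wells and 0% = artemisinin-treated control wells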). Particulars: Plasmodium falciparum HB3 blood-stage proliferation; at 28.7 µM (top of the series). An outline of the steps:
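P. falciparum HB3 grown in erythrocytes (0.3% parasitemia, 2.5% hematocrit final) with compound for 72 h at 37 C, 5% CO2. Parasite DNA detected by SYBR Green after saponin/triton lysis overnight; normalized to 0.29 uM artemisinin and DMSO.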

Assay [9] can be described thus: qHTS profiling of the MIPE4 collection as inhibitors of Plasmodium falciparum (3D7) proliferation (AID 743344; call rule not given here;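 note: scaled between DMSO vehicle wells and 0.29 µM artemisinin as full inhibition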). The note with it: P. falciparum 3D7 in erythrocytes, SYBR Green DNA fluorescence, 72 h; at 28.5 µM (top of the series) unless noted. An outline of the steps:
as §1

A short description of assay [10]: qHTS profiling of the MIPE4 collection as inhibitors of Plasmodium falciparum (DD2) proliferation (AID 743345; call rule not given here). Particulars: P. falciparum Dd2 in erythrocytes, SYBR Green DNA, 72 h; at 28.5 µM (top of the series) unless noted. Summed up: as §1
A short description of assay [11]: qHTS profiling of the MIPE4 collection as inhibitors of Plasmodium falciparum (DD2) proliferation (Rep 2) (AID 743346; call rule not given here). Particulars: P. falciparum Dd2 in erythrocytes, SYBR Green DNA, 72 h; at 28.5 µM (top of the series) unless noted. Summed up:
as §1

The nature of assay [12]: qHTS profiling of the MIPE4 collection as inhibitors of Plasmodium falciparum (HB3) proliferation (AID 743347; call rule not given here;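 note: plate controls were DMSO vehicle wells for no effect and artemisinin wells for full effect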). The note with it: P. falciparum HB3 in erythrocytes, SYBR Green DNA, 72 h; at 28.5 µM (top of the series) unless noted. Summed up: as §1
A short description of assay [13]: Primary qHTS for Huh7 cytotoxicity: counterscreen for inhibitors of MERS-S pseudotyped particle cell entry (AID 1479147). Note: % is set by controls: 0 for no effect and ±100 for the full control effect. Particulars: outcome: dose series up to 57.1 µM unless noted.
Assay [14] can be described thus: Primary qHTS for inhibitors of MERS-S pseudo-typed particle cell entry (AID 1479149). Note: nearly all actives have a fitted effect of over 60% in size.
Assay [15] is described as follows: Primary qHTS for Vero E6 cytotoxicity: counterscreen for inhibitors of SARS-S pseudo-typed particle cell entry (AID 1479150). The note with it: outcome: dose series up to 57.1 µM unless noted.
A short description of assay [16]: Cytotoxicity counterscreen for inhibitors of SARS-CoV-2 cell entry (AID 1645845). Note: nearly all actives have a fitted effect of over 50% in size. An outline of the steps: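 HEK293-ACE2 cells (Expi293F stably expressing human ACE2) seeded overnight, then compound for 1 h plus 48 h at 37C. Viability as ATP content by luminescence; normalized to wells with cells and media-only wells.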
(In general: The purpose of a counterscreen is to sort out artefacts and off-target activity.)

Assay [17] can be described thus: Primary qHTS to identify inhibitors of SARS-CoV-2 cell entry (AID 1645846). Note: nearly all actives have a fitted effect of over 45% in size. Particulars: activity change, negative = inhibition: at 57.1 µM (top of the series) unless noted. An outline of the steps:
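Data are normalized to wells receiving SARS-CoV-2-S pseudoparticles and those given bald particles. Entry signal was luciferase luminescence in stable hACE2 Expi293F cells, 48 hr post-infection, after 1 hr compound pretreatment.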

Peroxisome proliferator-activated receptor delta (Homo sapiens), sequence (Q03181 whole entry, looked up): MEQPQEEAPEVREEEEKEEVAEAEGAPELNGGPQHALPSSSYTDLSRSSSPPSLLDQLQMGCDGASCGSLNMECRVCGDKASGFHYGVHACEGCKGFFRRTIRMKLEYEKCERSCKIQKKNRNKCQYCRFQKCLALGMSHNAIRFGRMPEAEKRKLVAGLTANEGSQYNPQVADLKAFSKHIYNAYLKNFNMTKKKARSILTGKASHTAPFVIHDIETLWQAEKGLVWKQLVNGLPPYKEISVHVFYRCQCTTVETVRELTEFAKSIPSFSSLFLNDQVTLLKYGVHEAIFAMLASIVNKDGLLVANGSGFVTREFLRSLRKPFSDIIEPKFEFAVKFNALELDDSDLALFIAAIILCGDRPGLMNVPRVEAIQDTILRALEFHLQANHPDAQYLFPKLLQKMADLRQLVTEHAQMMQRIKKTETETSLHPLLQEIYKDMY

For `CCCCCCCCCCCCCCCCCC(N)=O`, the Potency result in assay [1], in assay [2], in [3], in assay [4] and in [5] was “inactive” throughout.
For `CC(=O)N(O)CCCP(=O)(O)O`, the remaining parasite growth % (stronger effect = lower value) in assay [6] came out at 13.5%. This molecule gave an activity, percent of control in [7] of 10.8%. The molecule further came in with a remaining proliferation (% of control), lower = more inhibition in assay [8] of 8.45%. Further, in [9], the parasite growth, % of DMSO control was determined as 13.6%. The parasite growth remaining, % of DMSO control (lower = more inhibition) in [10] was found to be 18.6%. The same molecule had a parasite growth, % of control (lower = inhibition) in [11] of 18.1%. For the same molecule, the growth, % of control in assay [12] was 13%. Further, the Potency entry in assay [2], in assay [3], in assay [4] and in assay [5] was “inactive” in each case.
On to `CC/C=C\CCOC(=O)c1ccccc1O`, for which the Potency result in assay [1], in [2], in assay [3], in [4] and in [5] was “inactive” in each case.
`C/C=C/C=C/CCCCCCCO`: the Potency result in assay [1], in [2], in [3], in [4] and in assay [5] was “inactive” in each case.
As for `CCNc1nc(N)nc(Cl)n1`, the Potency entry in assay [1], in assay [2], in [3], in [4] and in assay [5] was “inactive” each time.
`CCCCCC1CCC(=O)O1` (stereo not given): the Potency entry in assay [1], in assay [2], in assay [3], in assay [4] and in assay [5] was “inactive” each time.
For `CCCCC(CC)C(=O)O` (stereo not given), the Potency result in [1], in [2], in [3], in assay [4] and in [5] was “inactive” throughout.
Molecule `C[C@H](CCC(=O)O)[C@H]1CC[C@H]2[C@@H]3[C@H](O)C[C@@H]4C[C@H](O)CC[C@]4(C)[C@@H]3CC[C@]12C` showed a parasite growth, % of DMSO control in [9] of 59.3%. Also, the parasite growth remaining, % of DMSO control (lower = more inhibition) in [10] came to 92.9%. In addition, the parasite growth, % of control (lower = inhibition) in assay [11] turned out to be 67.3%. The growth, % of control in assay [12] was found to be 81.3%. In addition, the Potency entry in assay [2], in assay [3], in [4] and in assay [5] was “inactive” in each case.
Consider `CC(C)OC(=O)[C@H](C)N[P@](=O)(OC[C@H]1O[C@@H](n2ccc(=O)[nH]c2=O)[C@](C)(F)[C@H]1O)Oc1ccccc1`, for which the parasite growth, % of DMSO control in assay [9] amounted to 62.8%. This molecule also showed a parasite growth remaining, % of DMSO control (lower = more inhibition) in assay [10] of 95.7%. This molecule came in with a parasite growth, % of control (lower = inhibition) in [11] of 78.3%. Besides, the growth, % of control in assay [12] amounted to 76.4%. For the same molecule, the Potency result in [2], in assay [3], in [4] and in assay [5] was “inactive” in each case.
Consider `COC(=O)CCCC(=O)OC`, for which the Potency entry in assay [1], in assay [2], in assay [3], in assay [4] and in assay [5] was “inactive” each time.
In the case of `CC(C)=CCC/C(C)=C/CC/C(C)=C/CO`, the Potency result in assay [1], in assay [2], in [3], in assay [4] and in assay [5] was “inactive” throughout.
Regarding `CCC(=O)OCCc1ccccc1`, the Potency entry in [1], in assay [2], in [3], in [4] and in assay [5] was “inactive” in each case.
As for `CS(=O)(=O)c1ccc(C2=C(c3ccccc3)C(=O)OC2)cc1`, the Potency result in assay [2], in [3], in [14] and in assay [16] was “inactive” each time. The Potency in assay [4] is 27.3 µM (active). Further, the outcome in assay [13] and in [15] was inactive. In addition, the activity change, negative = inhibition in assay [17] was -28.2% and -25.4%.
